Experimental data: PubChem BioAssay (NCATS)
A number with no mark means an inactive call. Entries that show only a call come without a potency. Activity calls are given as the source filed them. Unless noted, the call rests on the fitted dose curve; in most records, active means well fitted curve in the direction sought with a large enough effect; inconclusive means small, poorly fitted or top-dose-only effect, or another doubt; inactive means no such curve, though single readings can be large; an effect the other way counts as inactive or inconclusive.

Key:
[1] = biological target: Cytochrome P450 2D6 (Homo sapiens) (UniProt P10635); test: qHTS Assay for Inhibitors and Substrates of Cytochrome P450 2D6 (AID 891); further: nearly all actives have a fitted effect of over 60% in size; further: potency means the concentration at half of the fitted maximal effect
Chain of Cytochrome P450 2D6 (Homo sapiens) (P10635 whole entry, looked up): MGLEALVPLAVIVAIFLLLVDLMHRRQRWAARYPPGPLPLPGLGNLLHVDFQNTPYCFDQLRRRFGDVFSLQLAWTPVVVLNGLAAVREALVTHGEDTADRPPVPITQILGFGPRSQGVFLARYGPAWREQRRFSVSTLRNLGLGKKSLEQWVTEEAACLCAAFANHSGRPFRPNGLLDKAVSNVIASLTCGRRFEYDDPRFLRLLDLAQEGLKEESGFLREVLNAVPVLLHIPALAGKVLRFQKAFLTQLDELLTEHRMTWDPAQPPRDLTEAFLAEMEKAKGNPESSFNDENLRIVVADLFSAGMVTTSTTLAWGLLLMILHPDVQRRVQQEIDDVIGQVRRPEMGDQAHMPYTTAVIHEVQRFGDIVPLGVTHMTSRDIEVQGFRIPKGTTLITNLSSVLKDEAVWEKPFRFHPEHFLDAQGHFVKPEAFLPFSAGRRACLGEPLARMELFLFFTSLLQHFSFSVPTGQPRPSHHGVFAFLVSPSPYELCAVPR
Procedure, shortened: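 Human CYP2D6 (5 nM) with 30 uM Luciferin-ME EGE (at Km) in 100 mM KPO4, compound preincubated 10 min, then NADPH regeneration system for 60 min at room temperature. Luciferin read by luminescence; normalized to 1.43 uM quinidine.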

[2] = biological target: Cytochrome P450 2C9 (Homo sapiens) (UniProt P11712); test: qHTS Assay for Inhibitors and Substrates of Cytochrome P450 2C9 (AID 883); further: nearly all actives have a fitted effect of over 60% in size; further: potency means the concentration at half of the fitted maximal effect
Chain of Cytochrome P450 2C9 (Homo sapiens) (P11712 whole entry, looked up): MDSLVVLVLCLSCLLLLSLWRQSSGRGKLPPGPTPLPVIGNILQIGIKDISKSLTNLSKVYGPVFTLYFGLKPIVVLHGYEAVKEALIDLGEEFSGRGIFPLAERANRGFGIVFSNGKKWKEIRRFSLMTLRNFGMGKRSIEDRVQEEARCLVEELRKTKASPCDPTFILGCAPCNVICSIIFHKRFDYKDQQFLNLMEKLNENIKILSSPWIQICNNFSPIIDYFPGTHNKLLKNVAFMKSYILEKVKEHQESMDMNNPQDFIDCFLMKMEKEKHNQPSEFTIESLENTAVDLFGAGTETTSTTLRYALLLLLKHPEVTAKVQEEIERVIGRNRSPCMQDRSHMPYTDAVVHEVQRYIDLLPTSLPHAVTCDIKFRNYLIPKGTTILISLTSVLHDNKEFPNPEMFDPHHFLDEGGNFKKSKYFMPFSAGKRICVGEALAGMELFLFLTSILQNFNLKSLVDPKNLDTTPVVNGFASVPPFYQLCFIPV
Procedure, shortened: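 CYP2C9 deoxyluciferin hydroxylation, 37C, 60 min with NADPH regeneration; 10nM enzyme, 100uM Luciferin-H (KM). Glo detection reagent stopped reaction; luminescence normalized to sulphaphenazole (57uM) full inhibition.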

[3] = biological target: Cytochrome P450 2C19 (Homo sapiens) (UniProt P33261); test: qHTS Assay for Inhibitors and Substrates of Cytochrome P450 2C19 (AID 899); further: nearly all actives have a fitted effect of over 60% in size; further: potency means the concentration at half of the fitted maximal effect
Chain of Cytochrome P450 2C19 (Homo sapiens) (P33261 whole entry, looked up): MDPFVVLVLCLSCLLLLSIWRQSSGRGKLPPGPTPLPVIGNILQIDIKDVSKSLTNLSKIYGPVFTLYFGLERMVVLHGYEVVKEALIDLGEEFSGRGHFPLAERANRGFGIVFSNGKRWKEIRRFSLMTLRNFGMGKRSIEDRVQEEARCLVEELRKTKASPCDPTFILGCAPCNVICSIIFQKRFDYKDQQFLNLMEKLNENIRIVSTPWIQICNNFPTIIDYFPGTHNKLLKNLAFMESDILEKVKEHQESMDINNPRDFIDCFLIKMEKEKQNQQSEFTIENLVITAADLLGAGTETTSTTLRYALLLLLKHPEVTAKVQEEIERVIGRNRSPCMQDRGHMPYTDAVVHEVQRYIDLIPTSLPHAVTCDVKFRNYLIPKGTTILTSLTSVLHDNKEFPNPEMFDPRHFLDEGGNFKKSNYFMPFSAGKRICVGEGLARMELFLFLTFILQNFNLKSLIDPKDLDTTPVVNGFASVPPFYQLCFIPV
Procedure, shortened: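 In 50mM KPO4, the reaction held 5nM enzyme and KM-level (10uM) Luciferin-H EGE; it ran 60 min at 37C after NADPH regeneration and a 10 min compound preincubation. Luminescence values were scaled to 57uM ketoconazole as complete inhibition.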

[4] = system: DFO2036; test: qHTS profiling for inhibitors of Plasmodium falciparum proliferation (AID 504749); further: nearly all actives have a fitted effect of over 60% in size; conditions: P. falciparum in erythrocytes, SYBR Green DNA, 72 h; series mostly up to 28.7 µM
Procedure, shortened: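 P. falciparum-infected erythrocytes (0.3% parasitemia, 2.5% hematocrit final) were exposed to compounds for 72 h at 37 C in 5% CO2, then lysed with SYBR Green buffer overnight at room temperature; parasite DNA fluorescence was normalized to artemisinin and DMSO controls.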

[5] = Cell Viability - Jurkat (AID 426;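 active means dose-dependent loss of cell ATP signal giving a full or clear fitted curve, ranked by lower potency value; inconclusive means weak partial curve or response only at the top dose; inactive means no loss of viability signal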; further: potency means the concentration at half of the fitted maximal effect); conditions: qHTS
Procedure, shortened: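 Jurkat (clone E6-1, human T-cell leukemia) cells, 5000/well in complete medium, were exposed to compound for 40 hr at 37 °C. Viability was read as intracellular ATP by CellTiter-Glo luminescence; AC50 came from Hill fits of concentration-response data.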

[6] = Cell Viability - H-4-II-E (AID 543); further: nearly all actives have a fitted effect of over 35% in size; further: potency means the concentration at half of the fitted maximal effect
Procedure, shortened: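 Rat hepatoma H-4-II-E cells (1500/well) were plated, incubated 5 hr at 37 °C, then exposed to compounds for 40 hr at 37 °C. Cellular ATP was read by CellTiter-Glo luminescence; AC50 came from Hill-equation fits of concentration-response data.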

[7] = Cell Viability - SH-SY5Y (AID 544); conditions: SH-SY5Y neuroblastoma cell viability; viability change, negative = cytotoxic: at 92.2 µM (top of the series); further: potency means the concentration at half of the fitted maximal effect; nearly all actives have a fitted effect of over 55% in size
Procedure, shortened: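 Human neuroblastoma SH-SY5Y cells (1500/well) in complete medium were exposed to compounds for 40 hr at 37 °C; intracellular ATP was then quantified by CellTiter-Glo luminescence after 20 min at room temperature. AC50 came from Hill-equation concentration-response fits.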

[8] = Cell Viability - Renal Proximal Tubule (AID 545); conditions: renal proximal tubule cells viability; at 91.7 µM (top of the series), primary cells of rat origin unless noted; further: nearly all actives have a fitted effect of over 40% in size
Procedure, shortened: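 In this qHTS format, normal rat kidney-derived proximal tubule cells in complete culture medium receive compound titrations, then sit 40 hours at 37 °C before luciferase-based ATP quantitation; potency is reported as AC50 from concentration-response curves.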

[9] = biological target: Estrogen receptor (Homo sapiens) (UniProt P03372); test: qHTS assay for small molecule antagonists of estrogen receptor alpha signaling (AID 588513; active means well fitted curve in the direction sought with a large enough effect in the signal ratio, with a control signal flat, not every such curve was filed as active; inconclusive means small, poorly fitted or top-dose-only effect, or effect the other way, or a change in a side signal; inactive means no such curve, though single readings can be large or run the other way; the % refers to the signal ratio; further: potency means the concentration at half of the fitted maximal effect)
Chain of Estrogen receptor (Homo sapiens) (P03372 whole entry, looked up): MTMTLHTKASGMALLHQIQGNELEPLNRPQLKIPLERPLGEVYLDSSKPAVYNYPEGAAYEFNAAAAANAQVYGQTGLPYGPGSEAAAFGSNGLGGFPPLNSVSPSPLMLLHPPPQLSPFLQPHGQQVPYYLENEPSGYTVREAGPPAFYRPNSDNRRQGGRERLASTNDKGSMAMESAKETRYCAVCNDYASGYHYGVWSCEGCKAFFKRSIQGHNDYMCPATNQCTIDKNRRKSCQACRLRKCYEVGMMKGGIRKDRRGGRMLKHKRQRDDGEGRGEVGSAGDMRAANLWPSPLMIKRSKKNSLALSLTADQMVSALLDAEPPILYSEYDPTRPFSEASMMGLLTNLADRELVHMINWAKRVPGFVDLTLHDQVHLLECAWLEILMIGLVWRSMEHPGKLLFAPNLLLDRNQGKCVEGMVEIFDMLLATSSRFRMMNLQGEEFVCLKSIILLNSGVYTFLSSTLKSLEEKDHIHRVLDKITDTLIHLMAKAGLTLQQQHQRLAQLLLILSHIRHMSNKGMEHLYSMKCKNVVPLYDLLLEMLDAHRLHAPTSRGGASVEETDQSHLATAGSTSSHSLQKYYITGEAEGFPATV
Procedure, shortened: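 Antagonist-mode qHTS in ER-alpha-UAS-bla HEK 293 cells: compound titration, 0.5nM estradiol for 18 h, CCF4 fluorescence, Hill-derived IC50.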

[10] = biological target: Voltage-gated inwardly rectifying potassium channel KCNH2 (Homo sapiens) (UniProt Q12809); test: qHTS Assay for Small Molecule Inhibitors of the Human hERG Channel Activity (AID 588834);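 further: potency means the concentration at half of the fitted maximal effect; lower thallium flux fluorescence means stronger hERG block; nearly all actives have a fitted effect of over 50% in size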
Chain of Voltage-gated inwardly rectifying potassium channel KCNH2 (Homo sapiens) (Q12809 whole entry, looked up): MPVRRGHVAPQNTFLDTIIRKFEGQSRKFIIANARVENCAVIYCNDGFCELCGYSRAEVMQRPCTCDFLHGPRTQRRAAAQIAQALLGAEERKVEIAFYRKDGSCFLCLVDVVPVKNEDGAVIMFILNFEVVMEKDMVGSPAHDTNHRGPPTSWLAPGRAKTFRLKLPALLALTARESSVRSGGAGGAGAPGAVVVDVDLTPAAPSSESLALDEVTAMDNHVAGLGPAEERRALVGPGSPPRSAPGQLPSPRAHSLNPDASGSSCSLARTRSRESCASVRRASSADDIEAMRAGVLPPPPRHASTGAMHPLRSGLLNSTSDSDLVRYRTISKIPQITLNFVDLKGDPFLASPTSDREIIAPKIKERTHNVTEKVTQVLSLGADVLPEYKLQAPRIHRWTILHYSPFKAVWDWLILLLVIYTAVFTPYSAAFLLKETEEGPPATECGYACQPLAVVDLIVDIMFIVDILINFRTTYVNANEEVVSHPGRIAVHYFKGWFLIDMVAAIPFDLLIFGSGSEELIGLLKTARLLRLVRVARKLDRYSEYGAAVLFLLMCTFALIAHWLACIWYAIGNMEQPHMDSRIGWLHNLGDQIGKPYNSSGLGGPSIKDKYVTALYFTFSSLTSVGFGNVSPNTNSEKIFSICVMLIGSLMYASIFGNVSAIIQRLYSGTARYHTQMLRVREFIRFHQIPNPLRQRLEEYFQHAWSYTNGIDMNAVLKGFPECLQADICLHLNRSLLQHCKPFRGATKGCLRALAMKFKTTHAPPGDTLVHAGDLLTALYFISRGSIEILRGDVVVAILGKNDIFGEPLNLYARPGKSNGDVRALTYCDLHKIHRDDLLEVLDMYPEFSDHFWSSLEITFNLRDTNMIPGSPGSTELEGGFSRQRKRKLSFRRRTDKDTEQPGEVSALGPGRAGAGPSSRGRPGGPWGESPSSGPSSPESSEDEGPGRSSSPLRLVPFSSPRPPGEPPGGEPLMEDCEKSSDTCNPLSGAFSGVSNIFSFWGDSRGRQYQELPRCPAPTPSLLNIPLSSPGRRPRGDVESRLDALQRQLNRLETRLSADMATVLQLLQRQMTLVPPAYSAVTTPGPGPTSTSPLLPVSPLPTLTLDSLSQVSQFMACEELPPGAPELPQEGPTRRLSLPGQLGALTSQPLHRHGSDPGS
Procedure, shortened: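 Blockade is seen as reduced FluxOR thallium-flux fluorescence in U2OS cells expressing hERG from a BacMam construct, in Opti-MEM with 2% FCS. Concentration-response data fitted to the Hill equation for AC50.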

[11] = qHTS assay for small molecule disruptors of the mitochondrial membrane potential - 1 hr assay (AID 651754; calls by dose curve; further: nearly all actives have a fitted effect of over 35% in size; further: potency means the concentration at half of the fitted maximal effect)
Procedure, shortened: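 HepG2 cells, attached overnight at 37C, were exposed to compound or DMSO vehicle for 1 hr at 37C, 5% CO2, then stained with Mito-MPS dye for 30 min. Red aggregate versus green monomer fluorescence reports membrane potential.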

[12] = qHTS assay for small molecule disruptors of the mitochondrial membrane potential - 5 hr assay (AID 651755; calls by dose curve; further: nearly all actives have a fitted effect of over 40% in size; further: potency means the concentration at half of the fitted maximal effect)
Procedure, shortened: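 HepG2 cells, attached overnight at 37C, were exposed to compound or DMSO for 5 hr at 37C, 5% CO2. Mito-MPS dye was then added for 30 min, and fluorescence read at 490/535 nm (monomers) and 540/590 nm (aggregates).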

[13] = qHTS assay for small molecule activators of the human pregnane X receptor (PXR) signaling pathway (AID 720659; call rule not given here)
[14] = qHTS assay for small molecule activators of the nuclear factor-kappa B (NF-kB) signaling pathway (AID 651749; active means well fitted activation curve with a large enough effect in the signal ratio; inconclusive means small, poorly fitted or top-dose-only effect, or a change in a side signal; the % refers to the signal ratio); conditions: NF-kB-bla ME-180 cells, beta-lactamase FRET ratio, 16 h; activation: hits give high values
Procedure, shortened: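 ME-180 cells stably carrying a beta-lactamase reporter under an NF-kB response element were exposed to compound or DMSO vehicle for 16 hr at 37C, 5% CO2. Pathway activation was read by FRET, since reporter expression disrupts FRET.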

[15] = biological target: Estrogen receptor (Homo sapiens) (UniProt P03372); test: qHTS assay for small molecule agonists of estrogen receptor alpha signaling (AID 588514; calls by dose curve; further: nearly all actives have a fitted effect of over 70% in size)
Procedure, shortened: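 ER-alpha-UAS-bla GripTite HEK 293 cells in medium with 2% charcoal/dextran-treated FBS were treated with compound titrations at 37 C for 18 hrs; beta-lactamase reporter read by CCF4 fluorescence after 2 hrs at RT.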

[16] = biological target: Bile acid receptor (Homo sapiens) (UniProt Q96RI1); test: qHTS assay for small molecule antagonists of farnesoid X receptor signaling (AID 588526; calls by dose curve)
Chain of Bile acid receptor (Homo sapiens) (Q96RI1 whole entry, looked up): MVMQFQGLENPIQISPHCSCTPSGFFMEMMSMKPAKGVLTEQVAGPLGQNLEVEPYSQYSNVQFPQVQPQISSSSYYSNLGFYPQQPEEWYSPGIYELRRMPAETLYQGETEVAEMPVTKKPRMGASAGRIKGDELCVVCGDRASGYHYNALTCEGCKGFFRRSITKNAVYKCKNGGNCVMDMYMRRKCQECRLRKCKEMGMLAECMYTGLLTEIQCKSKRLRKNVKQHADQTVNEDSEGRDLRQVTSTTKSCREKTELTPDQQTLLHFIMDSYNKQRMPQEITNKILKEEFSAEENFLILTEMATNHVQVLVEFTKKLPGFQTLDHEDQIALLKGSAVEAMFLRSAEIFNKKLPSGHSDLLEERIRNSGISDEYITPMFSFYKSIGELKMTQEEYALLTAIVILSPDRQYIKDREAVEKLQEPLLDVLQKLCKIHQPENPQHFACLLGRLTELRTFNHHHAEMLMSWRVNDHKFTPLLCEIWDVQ
Procedure, shortened: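 Concentration-response titrations were fitted to the Hill equation for half-maximal inhibition and maximal response, with data normalised to 50 uM chenodeoxycholic acid and DMSO control wells. Cells: FXR-UAS-bla HEK293T, dialyzed FBS.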

[17] = biological target: Glucocorticoid receptor (Homo sapiens) (UniProt P04150); test: qHTS assay for small molecule agonists of glucocorticoid receptor signaling (AID 588532; active means well fitted curve in the direction sought with a large enough effect in the signal ratio, with a control signal flat; inconclusive means small, poorly fitted or top-dose-only effect, or a change in a side signal; inactive means no such curve, though single readings can be large or run the other way; the % refers to the signal ratio); conditions: HeLa MMTV-bla, beta-lactamase ratio, agonist, 18 h; hits give high values; percent of dexamethasone control, DMSO zero
Chain of Glucocorticoid receptor (Homo sapiens) (P04150 whole entry, looked up): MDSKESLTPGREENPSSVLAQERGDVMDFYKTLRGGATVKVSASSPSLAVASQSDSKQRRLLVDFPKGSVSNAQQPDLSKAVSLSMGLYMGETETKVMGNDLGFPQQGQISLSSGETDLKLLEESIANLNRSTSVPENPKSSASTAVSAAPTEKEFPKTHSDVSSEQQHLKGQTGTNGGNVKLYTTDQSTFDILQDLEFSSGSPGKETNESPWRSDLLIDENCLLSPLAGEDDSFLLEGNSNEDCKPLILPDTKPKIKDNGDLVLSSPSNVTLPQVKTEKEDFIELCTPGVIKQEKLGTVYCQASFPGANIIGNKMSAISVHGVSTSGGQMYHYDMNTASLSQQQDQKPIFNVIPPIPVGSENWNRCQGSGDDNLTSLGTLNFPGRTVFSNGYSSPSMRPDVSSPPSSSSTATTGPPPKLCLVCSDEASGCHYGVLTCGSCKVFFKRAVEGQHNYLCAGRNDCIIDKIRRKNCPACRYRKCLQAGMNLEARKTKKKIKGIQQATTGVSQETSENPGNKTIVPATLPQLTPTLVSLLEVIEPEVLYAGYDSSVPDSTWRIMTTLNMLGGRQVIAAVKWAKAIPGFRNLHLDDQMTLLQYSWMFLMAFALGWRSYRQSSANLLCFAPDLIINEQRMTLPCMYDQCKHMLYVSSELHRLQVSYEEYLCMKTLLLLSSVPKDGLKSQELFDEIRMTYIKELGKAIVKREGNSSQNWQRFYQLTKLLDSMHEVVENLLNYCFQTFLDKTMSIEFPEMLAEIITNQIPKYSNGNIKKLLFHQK
Procedure, shortened: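 Stimulation of a glucocorticoid response element-driven beta-lactamase gene was measured in HeLa cells. Responses were scaled between DMSO basal and 0.1 uM dexamethasone, then fitted for half-maximal stimulation.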

[18] = biological target: Peroxisome proliferator-activated receptor gamma (Homo sapiens) (UniProt P37231); test: qHTS assay for small molecule antagonists of peroxisome proliferator-activated receptor gamma signaling (AID 588537; active means well fitted inhibition curve with a large enough effect in the signal ratio, with a control signal flat, not every such curve was filed as active; inconclusive means small, poorly fitted or top-dose-only effect, or effect the other way, or a change in a side signal; the % refers to the signal ratio;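 further: reporter cells co-stimulated with 50 nM rosiglitazone agonist during compound treatment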)
Chain of Peroxisome proliferator-activated receptor gamma (Homo sapiens) (P37231 whole entry, looked up): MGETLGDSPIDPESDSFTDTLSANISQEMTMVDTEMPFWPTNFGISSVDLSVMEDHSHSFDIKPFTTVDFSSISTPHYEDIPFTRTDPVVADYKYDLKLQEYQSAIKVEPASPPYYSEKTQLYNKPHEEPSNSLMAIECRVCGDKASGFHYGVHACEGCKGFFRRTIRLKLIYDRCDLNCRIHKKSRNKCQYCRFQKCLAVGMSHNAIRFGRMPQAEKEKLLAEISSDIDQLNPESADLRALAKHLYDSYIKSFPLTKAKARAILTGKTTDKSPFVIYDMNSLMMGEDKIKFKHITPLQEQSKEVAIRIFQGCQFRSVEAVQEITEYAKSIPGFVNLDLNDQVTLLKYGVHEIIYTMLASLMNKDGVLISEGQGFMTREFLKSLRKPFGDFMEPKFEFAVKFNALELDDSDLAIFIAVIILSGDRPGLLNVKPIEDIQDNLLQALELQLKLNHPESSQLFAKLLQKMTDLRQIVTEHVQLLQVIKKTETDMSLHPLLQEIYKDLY
Procedure, shortened: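 PPAR-gamma-UAS-bla HEK293 cells (3000/well, 1% charcoal/dextran-stripped FBS) were preincubated 6-6.5 h at 37 C, given titrated compounds, then stimulated with 50 nM rosiglitazone for 16 h. Beta-lactamase activity was read with CCF4 dye; IC50 came from Hill fits.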

Structure (SMILES): CN1C[C@H](CO)C=C2c3cccc4[nH]cc(c34)C[C@@H]21
- Potency [1]: 0.126 µM (active)

Structure (SMILES): O=C1C=C2C=C[C@H]3C[C@@]2(O1)[C@H]1CCCCN31
- Potency [2]: inactive
- Potency [1]: inactive
- Potency [3]: inactive

Structure (SMILES): CN1[C@@H](C[C@@H](O)c2ccccc2)CCC[C@@H]1C[C@H](O)c1ccccc1
- Potency [1]: 0.631 µM (active)

Structure (SMILES): C[C@@]12CC[C@H](O)C[C@@H]1CC[C@H]1[C@@H]2C[C@@H](O)[C@]2(C)[C@@H](C3=CC(=O)OC3)CC[C@]12O
- Potency [3]: inactive

Structure (SMILES): CO[C@@H](C)[C@](O)(C(=O)OCC1=CCN2CC[C@@H](O)[C@H]12)C(C)C
- Potency [3]: inactive

Structure (SMILES): COc1cc2c(cc1O)C[C@H]1c3c(cc(O)c(OC)c3-2)CCN1C
- Potency [1]: 7.94 µM (active)
- Potency [3]: inactive

Structure (SMILES): COc1cc2c(cc1O)[C@H]1Cc3ccc(OC)c(O)c3CN1CC2
- Potency [1]: 0.0316 µM (active)

Structure (SMILES): CN(C)[C@@H]1C(=O)C(C(N)=O)=C(O)[C@]2(O)C(=O)C3=C(O)c4c(O)ccc(Cl)c4[C@](C)(O)[C@H]3C[C@@H]12
- Potency [4]: inactive

Structure (SMILES): CN1[C@@H]2CC[C@H]1CC(O)C2 (stereo partly specified)
- Potency [2]: inactive

Structure (SMILES): COc1cc(N)c(Cl)cc1C(=O)N[C@@H]1CN2CCC1CC2
- Potency [4]: inactive

Structure (SMILES): O=C1C(Cl)=C(Cl)C(=O)C(Cl)=C1Cl
- Potency [5]: 9.41 µM (active)
- Potency [6]: 50.1 µM (active)
- Potency [7]: 25.1 µM (active)
- activity change, negative = cytotoxicity [8]: -104% (active)
- Potency [9]: 25.1 µM [inconclusive] (active)
- Potency [10]: 44.7 µM (active)
- Potency [11]: inactive
- Potency [12]: inactive
- outcome [13]: inactive

Structure (SMILES): C[N+]1=Cc2cc3c(cc2CC1)OCO3
- Potency [2]: inactive
- Potency [1]: 15.8 µM (active)
- Potency [3]: inactive

Structure (SMILES): CCCCCCCCCc1ccc(O)cc1
- Potency [5]: > 92 µM
- Potency [6]: inactive
- Potency [7]: 12.6 µM (active)
- activity change, negative = cytotoxicity [8]: -80.8% (active)
- Potency [10]: 31.6 µM (active)
- activation [14]: 1.31%
- Potency [11]: 10.6 µM (active)
- Potency [12]: 16.8 µM (active)

Structure (SMILES): CNC(=O)Oc1cccc2c1OC(C)(C)O2
- Potency [9]: inactive
- Potency [15]: inactive
- outcome [16]: inactive
- activation [17]: -2.85%
- Potency [18]: inactive
- activation [14]: -0.841%

Structure (SMILES): COc1cc2c(c(OC)c1OC)-c1ccc(O)c(=O)cc1[C@@H](NC(C)=O)CC2
- Potency [2]: inactive
- Potency [1]: inactive
- Potency [3]: inactive

Structure (SMILES): O=c1ccc2cc(O[C@H]3O[C@@H](CO)[C@@H](O)[C@@H](O)[C@@H]3O)c(O)cc2o1
- Potency [4]: inactive

Structure (SMILES): c1cncc([C@H]2CCCCN2)c1
- Potency [2]: 7.94 µM (active)
- Potency [1]: 12.6 µM (active)
- Potency [3]: 5.01 µM (active)
